Data from ChEMBL document CHEMBL3433997, “St. Jude Leishmania screening dataset” (2016).

Assays:
Assay type in all cases: functional
[1] = molecular target: Solute carrier family 2, facilitated glucose transporter member 1 (Homo sapiens) (UniProt P11166); assay: ST_JUDE_LEISH: Cytotoxicity at 2uM final concentration against transgenic Leishmania Mexicana promastigotes LmGLUT1 that are glucose transport deficient and complemented with the human glucose transporter GLUT1. Activity is measured by DNA content using SYBR green in vitro
[2] = molecular target: Hexose transporter 1 (Plasmodium falciparum) (UniProt O97467); assay: ST_JUDE_LEISH: Cytotoxicity at 2uM final concentration against transgenic Leishmania Mexicana promastigotes LmPfHT that are glucose transport deficient and complemented with the Plasmodium falciparum hexose transporter. Activity is measured by DNA content using SYBR green in vitro
[3] = molecular target: Glucose transporter (Leishmania mexicana) (UniProt O61059); assay: ST_JUDE_LEISH: Cytotoxicity at 2uM final concentration against transgenic Leishmania Mexicana promastigotes LmGT2 that are glucose transport deficient and complemented with the L. Mexicana glucose transporter 2. Activity is measured by DNA content using SYBR green in vitro

Chain of Solute carrier family 2, facilitated glucose transporter member 1 (Homo sapiens) (P11166 whole entry): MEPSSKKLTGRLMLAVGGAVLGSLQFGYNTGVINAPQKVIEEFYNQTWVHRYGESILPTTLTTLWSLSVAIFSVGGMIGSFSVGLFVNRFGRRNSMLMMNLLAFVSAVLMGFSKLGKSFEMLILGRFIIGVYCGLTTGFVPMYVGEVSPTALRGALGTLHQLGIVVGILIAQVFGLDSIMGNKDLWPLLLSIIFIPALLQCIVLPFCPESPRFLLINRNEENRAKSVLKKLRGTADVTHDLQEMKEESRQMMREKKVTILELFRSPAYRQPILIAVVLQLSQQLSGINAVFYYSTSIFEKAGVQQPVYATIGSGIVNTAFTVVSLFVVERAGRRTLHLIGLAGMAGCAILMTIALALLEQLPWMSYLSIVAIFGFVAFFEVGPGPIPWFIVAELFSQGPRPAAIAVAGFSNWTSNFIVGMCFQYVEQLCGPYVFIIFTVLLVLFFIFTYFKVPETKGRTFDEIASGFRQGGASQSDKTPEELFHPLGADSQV

Structure (SMILES)	inhibition [1] [%]	inhibition [2] [%]	inhibition [3] [%]
Cc1cc(-c2ccc(Cl)cc2)c2c(N)c(C(=O)Nc3ccc(F)cc3)sc2n1	0.19	-2.52	0.35
COc1ccc(N2CCN(CCCCNC(=O)c3ccc(NC(=O)c4cccc(Cl)c4)cc3)CC2)c(OC)c1	3.81	0.48	4.97
Cc1cc(O)c(-c2ccc(Sc3ccc(Cl)cc3)cc2)c(C)n1	-0.64	3.32	-4.88
COc1ccc(NC(=O)/C=C/c2ccccc2Cl)cc1OCCN1CCC(N2CCCC2)CC1	2.99	3.87	4.44
COc1cc(OC)c2c(C)cc(NCCCN3CCOCC3)nc2c1	1.92	0.95	-0.42
CCn1nc(C(=O)NC2CCOc3ccccc32)c2ccccc2c1=O (centres undefined)	-1.12	-0.92	-3.49
Oc1ccc(CCNCCCCCNCCCc2ccc(Cl)cc2)cc1O	2.04	-0.25	2.06
N#Cc1ccc(CNCCCCCCNCc2ccc(C#N)c3ccccc23)c2ccccc12	2.15	1.12	2.53
O=C(Nc1ccc(Cl)cc1C(=O)Nc1ccncc1)c1ccc(Cl)cc1Cl	6.71	5.88	5.53
FC(F)(F)c1ccc2[nH]c(-c3cccc(-c4ccc(CNCCN5CCNCC5)cc4)c3)nc2c1	2.75	2.47	1.97
COc1ccc(CCNCCCCNCCc2ccc(OC)c3ccccc23)c2ccccc12	64.4	55.5	102
Cc1cc2c(cc1C(F)(F)F)N(C(=O)Nc1ccc(OCCN(C)C)c(C(F)(F)F)c1)CC2	2.99	2.92	0.83
Fc1ccc(NC(=S)NCCc2ccccc2)cc1	0.73	-2.25	0.04
O=C(C1CCCC1)N1CCOC(CCN2CCC(c3ccccc3)CC2)(c2ccc(Cl)c(Cl)c2)C1 (centres undefined)	11.9	11.5	11.7
COC(=O)c1ccc2nc(-c3cc(OC)c(O)c(C(=O)NC4CCN(Cc5ccccc5)CC4)c3)[nH]c2c1	8.4	5.32	7.01
O=C(Nc1cccc(C(F)(F)F)c1)c1cccc(S(=O)(=O)NCC2CCCN2CC2CCCCC2)c1 (centres undefined)	5.37	3.21	4.26
Cc1ccccc1NC(=S)NC1CCN(CCCCCNC(=O)/C=C/c2ccc(Cl)c(Cl)c2)CC1	5.52	4.69	2.71
O=C(Cn1c(SCc2cccc(F)c2F)cc(=O)c2ccccc21)N(Cc1ccc(-c2ccc(C(F)(F)F)cc2)cc1)C1CCN(CCO)CC1	-0.08	-0.44	-1.32
